“And” between values parts separate entries of the source, which are not always exact repeats. Equal values may be shown once. The source made the active and inactive calls. Unless noted, no stated cut-off is given here; in the data, active means inhibition above about 80%; inactive means the rest.
Experiments:
[1] = circadian clock period modulators, cell-based, LOPAC library, luminescence reporter (AID 2774; call rule not given here;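 further: values are relative to mean of DMSO wells on each plate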); conditions: circadian reporter cells, at 7 µM, actives lie on both sides
[2] = test system: Hepatitis C virus NS3 helicase; assay: HCV NS3 helicase inhibitors, primary screen, biochemical, fluorescence polarization, LOPAC1280 library (AID 687035; in the data active means inhibition above about 37%); conditions: Purified HCV NS3 helicase, Cy5-dT15 ssDNA binding fluorescence polarization; stronger effect = higher value; concentration not given here
[3] = Cy5 fluorescence quenching or enhancement artefacts, artefact control for HCV NS3 helicase inhibitor project, biochemical, LOPAC1280 (AID 687037; call rule not given here); conditions: Cy5-DNA-NS3h complex fluorescence interference counterscreen
[4] = sensitizers of A549 cells to miR-34 induction, primary screen, imaging, A549 dox-inducible miR-34, nuclei and caspase counts (AID 1347080;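 active means compounds whose cell count with miR-34 switched on is under 0.7 times the count with it off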); conditions: A549 miR-34 inducible, Hoechst nuclei count, 48 h
[5] = viability rescue of complex I mutant cybrids, primary screen, cell-based, galactose medium, ATP luminescence (AID 1645843;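 active means z-score of at least 1.8 in each of two replicates, scored against plate mean and spread of sample wells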;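 further: positive z means more ATP and so rescue of galactose-driven cybrid death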); conditions: complex I mutant cybrid cells, 72 h, stronger effect = higher value
[6] = LFS_MB_P medulloblastoma growth inhibition, cell-based, chromothripsis tumors, cisplatin or BGB combos (AID 1671449); conditions: LFS_MB_P medulloblastoma cells;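 further: cells exposed for 96 hours; 0% = vehicle DMSO and 100% = killing by high DMSO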
[7] = HDN33 neuroblastoma growth inhibition, cell-based, chromothripsis tumors, cisplatin or BGB combos (AID 1671450); conditions: HDN33 neuroblastoma cells, stronger effect = higher value;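 further: cells exposed to compound for four days; 0% = vehicle DMSO and 100% = cell killing by high DMSO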
[8] = ICB984 medulloblastoma cell growth inhibition, synergistic combos for chromothripsis tumors, cisplatin or BGB combos (AID 1671451; call rule not given here;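 further: cells exposed for 96 hours before readout; 0% = vehicle DMSO and 100% = killing by high DMSO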); conditions: ICB984 medulloblastoma cells, drug combinations, stronger effect = higher value
[9] = LFS_MB_1R medulloblastoma cell growth inhibition, synergistic combos for chromothripsis tumors, cisplatin or BGB combos (AID 1671452); conditions: LFS_MB_1R medulloblastoma cells, stronger effect = higher value;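 further: cells exposed for 96 hours before readout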
[10] = HTB85 osteosarcoma cell growth inhibition, synergistic combos for chromothripsis tumors, BGB or cisplatin IC20 combos (AID 1671453); conditions: HTB85 osteosarcoma cells, drug combinations, stronger effect = higher value;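 further: cells exposed for 96 hours before readout; 0% = vehicle DMSO and 100% = high DMSO killing control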
[11] = CRL2098 osteosarcoma cell growth inhibition, synergistic combos for chromothripsis tumors, BGB or cisplatin IC20 combos (AID 1671454); conditions: CRL2098 osteosarcoma cells, drug combinations, stronger effect = higher value;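 further: cells exposed for 96 h before readout; 0% = vehicle DMSO and 100% = killing by high DMSO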
[12] = HD-MB03 medulloblastoma cell growth inhibition, synergistic combos for chromothripsis tumors, BGB or cisplatin IC20 combos (AID 1671455; in the data active means inhibition above about 83%;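 further: 0% = vehicle DMSO and 100% = high DMSO as cytotoxic control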); conditions: HD-MB03 medulloblastoma cells, stronger effect = higher value
[13] = UWB1.289 ovarian carcinoma cell growth inhibition, synergistic combos for chromothripsis tumors, BGB or cisplatin combos (AID 1671456); conditions: UWB1.289 ovarian carcinoma cells, stronger effect = higher value;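 further: cells exposed to compound for four days; 0% = vehicle DMSO and 100% = killing by high DMSO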
[14] = LFS_MB_2R medulloblastoma cell growth inhibition, synergistic combos for chromothripsis tumors, cisplatin combos (AID 1671457); conditions: LFS_MB_2R medulloblastoma cells, stronger effect = higher value;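 further: cells exposed to compound for four days before readout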
[15] = MDA-MB-436 breast carcinoma cell growth inhibition, synergistic combos for chromothripsis tumors, BGB or cisplatin combos (AID 1671458; call rule not given here;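 further: cells exposed for 96 hours; 0% = vehicle DMSO and 100% = killing by high DMSO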); conditions: MDA-MB-436 breast carcinoma growth inhibition, drug combinations, stronger effect = higher value
[16] = UWB1.289_BRCA1 ovarian cancer growth, cell-based, BGB or cisplatin combinations (AID 1671459); conditions: UWB1.289 BRCA1 ovarian carcinoma, drug combinations, stronger effect = higher value
[17] = human astrocyte viability loss, single and combined drugs, cytotoxicity control for chromothriptic childhood tumor combination screen, cell-based, BGB or cisplatin IC20 combos (AID 1671460); conditions: Human astrocytes, drug combinations, stronger effect = higher value;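 further: cells exposed to compounds for 96 hours before viability readout; 0% = vehicle and 100% = killing control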
[18] = growth inhibition of BT084 medulloblastoma cells, cell-based, ICGC_MB145, cisplatin and BGB IC40 combos (AID 1671461); conditions: drug combinations, stronger effect = higher value;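 further: cells exposed to drugs for 96 hours; 0% = vehicle DMSO and 100% = high DMSO full killing control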
[19] = stronger effect = lower value, cell number ratio, induced over uninduced
[20] = measured here: relative caspase fold change +Dox/-Dox
[21] = measured here: total cells with miR-34 induction, stronger effect = lower value
[22] = measured here: total cells without miR-34 induction
[23] = measured here: combination with BGB IC40, at 0.05 µM
[24] = measured here: combination with cisplatin, at 0.5 µM
[25] = measured here: combination with cisplatin, at 5 µM

With `Oc1ccc(Cn2cc[nH]c2=S)cc1` the period change [1] was 0.16 h (inactive), the inhibition [2] was -4% (inactive) and the fluorescence ratio (interference) [3] was 1 (inactive). For the same molecule, the fold change [4, 19] was 0.942 (inactive), the fold change [4, 20] was 1.11 and the cell count [4, 21] was 9950. The cell count [4, 22] was 10600 and the z-score [5] was 0.15 (inactive).
For `Nc1ccccc1NC(=O)CCCCCCC(=O)Nc1ccccc1`, the fold change [4, 19] was 1.01 (inactive), the fold change [4, 20] was 0.802 and the cell count [4, 21] was 5630. The cell count [4, 22] was 5580, the inhibition ([6]; at 0.5 µM, stronger effect = higher value) was -12.9% (inactive) and -25.1% (inactive) and the inhibition ([6]; measured here: combination with BGB IC20, at 0.005 µM) was -23.2% and 0.813%. For the same molecule, the inhibition ([6]; measured here: combination with BGB IC40, at 0.005 µM) was 83.8% and -29.2%, the inhibition [6, 23] was -12.1% and -1.18% and the inhibition ([6]; measured here: combination with cisplatin, at 0.5 µM, stronger effect = higher value) was -8.88% and -35.8%. The inhibition ([6]; measured here: combination with cisplatin, at 5 µM, stronger effect = higher value) was 46.8% and 54.9%, the inhibition ([7]; BGB combo, at 5 µM) was 20.6% and 28.7% and the inhibition ([7]; at 0.5 µM) was 5.22% (inactive) and 5.82% (inactive). The inhibition ([7]; cisplatin combo, at 5 µM) was 39.9% and 36.6%, the inhibition ([7]; measured here: with BGB IC20 combination, at 0.5 µM) was 3.82% and 0.196% and the inhibition ([7]; measured here: with cisplatin IC20 combination, at 0.5 µM) was 11.3% and -1.37%. For the same molecule, the inhibition ([7]; single agent, at 5 µM) was 23.6% and 28%, the inhibition ([8]; BGB IC20 combo, at 0.005 µM) was -17.1% and -28% and the inhibition ([8]; BGB IC40 combo, at 0.005 µM) was -32.5% and -14.2%. For the same molecule, the inhibition ([8]; BGB IC40 combo, at 0.05 µM) was -14.5% and 9.77%, the inhibition ([8]; at 0.5 µM) was -15.5% (inactive) and -30% (inactive) and the inhibition ([8]; cisplatin combo, at 0.05 µM) was -20.4% and 6.2%. The inhibition ([8]; cisplatin combo, at 0.5 µM) was -17.3% and -48.3%, the inhibition ([8]; cisplatin combo, at 5 µM) was -18.3% and -14.7% and the inhibition ([8]; measured here: 5 uM single agent, at 5 µM) was -14.3% and -5.49%. For the same molecule, the inhibition ([9]; at 0.5 µM) was -20.2% (inactive) and -14.9% (inactive), the inhibition [9, 23] was -18.8% and -20.1% and the inhibition [9, 24] was -21.4% and -9.37%. For the same molecule, the inhibition [9, 25] was 34.7% and 36.3%, the inhibition ([10]; at 0.5 µM) was 1.45% (inactive) and -7.23% (inactive) and the inhibition ([10]; measured here: with BGB IC20, at 0.5 µM) was 2.99% and -6.61%. For the same molecule, the inhibition ([10]; measured here: with BGB IC20, at 5 µM) was 19.2% and 7.94%, the inhibition ([10]; measured here: with cisplatin IC20, at 0.5 µM) was -1.97% and -10.6% and the inhibition ([10]; measured here: with cisplatin IC20, at 5 µM) was 29.1% and 24.4%. For the same molecule, the inhibition ([10]; single agent, at 5 µM) was 11.1% and 13.2%, the inhibition ([11]; at 0.5 µM) was -31.9% (inactive) and -38.7% (inactive) and the inhibition ([11]; measured here: combination with BGB at IC20, at 0.5 µM) was -43.5% and -26.6%. The inhibition ([11]; measured here: combination with cisplatin at IC20, at 0.5 µM) was -10.1% and -25.3%, the inhibition ([12]; at 0.5 µM) was -7.05% (inactive) and -2.46% (inactive) and the inhibition ([12]; measured here: combo with BGB at IC20, at 0.5 µM) was -17.3% and -8.59%. The inhibition ([12]; measured here: combo with cisplatin at IC20, at 0.5 µM) was -8.12% and 7.03%, the inhibition ([13]; at 0.5 µM) was -2.22% (inactive) and -4.15% (inactive) and the inhibition ([13]; measured here: inhibition with BGB combination, at 0.05 µM) was -17% and -12.6%. The inhibition ([13]; measured here: inhibition with cisplatin combination, at 0.05 µM) was -16.5% and -4.91%, the inhibition ([14]; at 0.5 µM) was -23.5% (inactive) and -15.8% (inactive) and the inhibition [14, 24] was -37.7% and -10.7%. The inhibition [14, 25] was 7.67% and 25.4%, the inhibition ([15]; at 0.5 µM) was -14.6% (inactive) and -1.03% (inactive) and the inhibition ([15]; measured here: BGB combination, at 0.5 µM) was -7.46% and 0.27%. For the same molecule, the inhibition ([15]; measured here: BGB combination, at 5 µM) was 5.07% and 2.02%, the inhibition ([15]; measured here: cisplatin combination, at 0.5 µM) was -38.4% and 3.8% and the inhibition ([15]; measured here: cisplatin combination, at 5 µM) was -8.44% and 23.3%. For the same molecule, the inhibition ([16]; BGB combination, concentration series, at 5 µM) was 0.199% and 30.8%, the inhibition ([16]; at 0.5 µM) was -7.51% (inactive) and -1.85% (inactive) and the inhibition ([16]; cisplatin combination, concentration series, at 5 µM) was 21% and 30.8%. For the same molecule, the inhibition ([17]; at 0.5 µM) was 4.47% (inactive) and 4% (inactive), the inhibition ([17]; measured here: combo with BGB IC20, at 0.5 µM) was 8.04% and 0.536% and the inhibition ([17]; measured here: combo with cisplatin IC20, at 0.5 µM) was -1.54% and 9.6%. For the same molecule, the inhibition ([18]; at 0.5 µM) was 4.38% (inactive) and 12.8% (inactive), the inhibition ([18]; cisplatin combination, at 0.5 µM) was -7.78% and 20.7% and the inhibition ([18]; cisplatin combination, at 5 µM) was -10.7% and 73.5%.

Reference: PubChem BioAssay
